M1 antag: antagonists of rat M1 muscarinic receptor; B-score at 10 µM; Muscarinic acetylcholine receptor M1 (Rattus norvegicus), P08482; 64,000 tested, 3.4% active; AID 628, 2007; CHO-M1 cells, Fluo-4 calcium, ACh EC80 antagonist mode; active compounds read low;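 active means calcium fluorescence response, raw or row-and-column corrected B-score, differing from the plate sample mean either way at a set confidence level, mostly lower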
WNV protease inh: inhibitors of WNV NS2B-NS3 protease, primary screen, biochemical, fluorogenic substrate; fluorogenic substrate Ex360/Em465; active compounds read low; 65,000 tested, 0.18% active; z-score (concentration not given with the values); in the data active means z-score below about -3
A340 absorber: compound light absorbance at 340 nm, profiling panel, artefact control, biochemical, MLSMR library, data from PS, PMK, MK assays; fold change at 10 µM; AID 708, 2007; compound absorbance at 340 nm, fold over control; 65,000 tested, under 10 active;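 active means at 10 µM dose, initial 340 nm absorbance at least 2 fold that of control wells; inactive means change under 2 fold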;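 further: initial absorbance extrapolated from kinetic A340 decline of NADH oxidation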
M1 ag: M1 muscarinic receptor agonists, primary screen, CHO-M1 cells, Fluo-4 calcium, agonist mode; Muscarinic acetylcholine receptor M1; Fluo-4 calcium fluorescence; active compounds read high; 64,000 tested, 3% active; B-score at 10 µM;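 active means fluorescence rise, raw or as B-score row- and column-corrected plate score, outside the 99.7% band of its plate's samples, either direction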
BAP1 block: inhibitors of BAP1 deubiquitinase, primary screen, biochemical, Ub-AMC fluorescence, kinetic | Ubiquitin carboxyl-terminal hydrolase BAP1 (Homo sapiens), Q92560 | recombinant BAP1, Ub-AMC hydrolysis fluorescence kinetic; active compounds read low | calls only at 20 µM | 72,000 tested, 0.48% active;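 active means activity remaining at or below 50% of control, provided the compound also passes the data quality filters; inactive means the rest, including low values that fail the filters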;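 further: 100% = DMSO wells rate and 0% = substrate alone blank rate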
Target sequence (Q92560 whole entry, looked up): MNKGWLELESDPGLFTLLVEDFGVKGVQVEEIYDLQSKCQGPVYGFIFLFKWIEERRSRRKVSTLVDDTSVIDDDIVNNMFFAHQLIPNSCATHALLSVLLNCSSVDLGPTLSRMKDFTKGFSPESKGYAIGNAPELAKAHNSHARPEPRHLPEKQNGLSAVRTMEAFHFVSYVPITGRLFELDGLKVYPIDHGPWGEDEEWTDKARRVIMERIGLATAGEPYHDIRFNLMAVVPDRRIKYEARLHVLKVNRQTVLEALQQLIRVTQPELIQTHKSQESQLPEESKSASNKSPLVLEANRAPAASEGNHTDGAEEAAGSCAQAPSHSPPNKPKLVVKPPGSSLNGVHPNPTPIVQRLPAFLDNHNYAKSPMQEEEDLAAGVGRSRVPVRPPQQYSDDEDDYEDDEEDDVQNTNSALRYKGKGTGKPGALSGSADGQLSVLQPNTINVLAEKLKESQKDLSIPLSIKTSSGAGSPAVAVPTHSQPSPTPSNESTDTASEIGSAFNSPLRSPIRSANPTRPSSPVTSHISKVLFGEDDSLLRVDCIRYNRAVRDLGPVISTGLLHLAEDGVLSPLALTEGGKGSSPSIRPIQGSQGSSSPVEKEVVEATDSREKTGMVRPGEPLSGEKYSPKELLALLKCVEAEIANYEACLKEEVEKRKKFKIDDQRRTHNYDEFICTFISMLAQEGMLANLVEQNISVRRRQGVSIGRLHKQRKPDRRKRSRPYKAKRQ
Autofluor 339: intrinsic fluorescence of library compounds, ex339/em460 – biochemical, MLSMR library, data from DPM-DC assay, artefact control, profiling panel | compound autofluorescence, ex339/em460 nm, NADH buffer; active compounds read high; 1 = no-compound wells, NADH background | fluorescence fold increase at 10 µM | 65,000 tested, 5.5% active | AID 709, 2007;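 active means at 10 µM, mean starting fluorescence two-fold or more over control wells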;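 further: signal is the first read of a kinetic run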
M1 antag conf: rat M1 muscarinic receptor antagonists, confirmation, CHO cells, Fluo-4 calcium, duplicate. ACh EC80 antagonism; active compounds read low. calcium response (max-min fluorescence) at 10 µM. shares compounds with M1 antag. 1,700 tested, 43% active. AID 677, 2007;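 active means calcium response below the same-plate mean of wells given acetylcholine alone at its 80%-effect dose, minus 3 SD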;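 further: raw fluorescence intensity difference in arbitrary instrument units and not normalized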
mGluR4 antag: human mGluR4 response to M1 antagonist hits, M1 allosteric modulator project, cell-based, antagonist mode, secondary assay 1 | shares compounds with M1 antag | CHO-mGluR4 calcium flux, Fluo-4 fluorescence, glutamate EC80; active compounds read low | fluorescence response (max-min) at 10 µM | 1,700 tested, 0.9% active | AID 678, 2007;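 active means fluorescence response below the plate's average for near-maximal glutamate wells, less 3 SD of those wells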;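 further: raw unnormalized fluorescence span taken in the window right after glutamate addition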
* marks the source's active call; other numbers are inactive results; i = inactive; . = not tested or not shown. Most compounds without a hit are left out; they make up all but 9.7% or so of the library.

SMILES	M1 antag	WNV protease inh	A340 absorber	M1 ag	BAP1 block	Autofluor 339	M1 antag conf	mGluR4 antag
Cc1nc2c(C(=O)N3CCN(c4ccccn4)CC3)cnn2c(C)c1Cc1cccc(Cl)c1	-2.3*	-1.7	1	2.2	i	1.3	606	249
CCCCn1c2ccccc2c2ccccc21	.	.	.	.	i	.	.	.
O=C(Oc1ccc2ccc(=O)oc2c1)c1cccc([N+](=O)[O-])c1	.	.	.	.	i	.	.	.
O=C(CN1C(=O)c2ccccc2C1=O)N1CCCCC1	-0.065	0.02	0.99	-0.27	i	1	.	.
CN1C=CC=C/C1=C1\SC(=S)N(C2CCCCC2)C1=O	-6.1*	.	.	-0.036	.	.	488*	261
COC(=O)c1[nH]c2ccccc2c1NC(=O)CN1CCC(C(N)=O)(N2CCCCC2)CC1	-2.6*	0.58	1	1.3	i	1.2	550	191
CN1CCN(CC#CCn2c3ccccc3c3ccccc32)CC1	-13*	-0.19	1	1.3	i	1.1	229*	219
CC(=O)c1c(O)c2ccccc2oc1=O	.	.	.	.	i	.	.	.
COc1cccc(-c2cc(C(N)=O)on2)c1	.	.	.	.	i	.	.	.
CCCC(C)c1nnc(NC(=O)C2CCCO2)s1 (stereo not given)	-3.5*	0.32	0.99	0.73	i	1	198*	246
O=C(OCCN1CCCCC1)c1cc2ccccc2o1	-2.4*	-0.38	1.1	-0.73	i	1.1	465	238
CCOC(=O)N1CCN(c2nc(SC)nc3sc4c(c23)CC(C)(C)OC4)CC1	-0.091	1.7	1	1.2	.	1.2	.	.
CCCCc1ccc(NC(=O)COc2ccc(Cl)cc2)cc1	.	.	.	.	i	.	.	.
Cc1ccc(-n2nc3cc(C)c(NC(=O)c4ccco4)cc3n2)cc1	.	.	.	.	i	.	.	.
CC(C)(C)c1cc(C(C)(C)C)c2nc(-c3ccccc3O)oc2c1O	.	.	.	.	i	.	.	.
CCOC(=O)N1CCC(NC2CCCCCCC2)CC1	-11*	-0.64	1	-0.23	i	1.1	100*	219
Cc1nn(C(=O)COc2ccccc2[N+](=O)[O-])c(C)c1Sc1ccc([N+](=O)[O-])cc1	.	.	.	.	i	.	.	.
COc1ccc(OC)c(S(=O)(=O)Nc2ccc3oc4c(c3c2)C(=O)CCC4)c1	-1.3*	0.37	1	-0.7	i	1.1	687	178
COc1ccccc1NC(=O)C(Cc1ccc([N+](=O)[O-])cc1)N1C(=O)c2ccccc2C1=O (stereo not given)	.	.	.	.	i	.	.	.
CN1CCN(C(=O)N2c3ccccc3C=Cc3ccccc32)CC1	-18*	1.9	1.1	1.8	i	1.1	20*	198
Cc1ccc(Cl)cc1N(CC(=O)N1CCCCCC1)S(C)(=O)=O	-2.9*	0.31	1	0.14	.	1.1	616	241
CN(C)c1ccc(-c2nn3c(-c4ccccc4Cl)nnc3s2)cc1	-5.9*	-0.11	1.1	-0.37	.	3.3*	527	198

Bioassay records as filed in PubChem BioAssay.
